Results reported in PubChem BioAssay.
Results filed as inconclusive are left out. Calls of active or inactive are those of the source.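 How the source made its calls, unless noted: active means efflux inhibition above 0.42, the validation set average plus 4 SD; inconclusive means no clear call, values can overlap the other calls; inactive means the rest.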

How the values were obtained:
[1] = yeast TOR pathway RPL19A-GFP modulators, primary screen, cell-based, S. cerevisiae, multiplex flow cytometry (AID 1862; in the data active means percent of DMSO control GFP below about 86%;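 further: lower values mimic rapamycin by blocking the RPL19A rise seen in DMSO cells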); details: S. cerevisiae RPL19A-GFP strain, flow cytometry fluorescence, 3 h; at 10 µM; stronger effect = lower value
[2] = modulators of MEP2-GFP levels in yeast, primary screen, S. cerevisiae, multiplex flow cytometry (AID 1867;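 active means GFP response, as percent of the DMSO control, above the screen-wide mean plus 3 SD, about 139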;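 further: median GFP channel fluorescence of barcode-gated MEP2-GFP cells measured by flow cytometry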); details: S. cerevisiae MEP2-GFP strain, 3 h, at 10 µM, stronger effect = higher value, 100% means same as DMSO wells
[3] = modulators of CIT2-GFP expression in yeast, primary screen, S. cerevisiae, GFP fusion, multiplex flow cytometry (AID 1870;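 active means percent response above a set limit, the screen-wide mean plus 3 SD, cut at about 130% in these data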;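 further: barcoded CIT2-GFP strain pooled with four other GFP strains with rapamycin as positive control; median GFP fluorescence per well over plate mean of DMSO wells so 100% = DMSO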); details: 3 h, at 10 µM, stronger effect = higher value
[4] = modulators of LAP4-GFP expression in yeast, primary screen, S. cerevisiae, multiplex flow cytometry (AID 1873;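 active means GFP signal, as percent of the solvent control, above the screen mean plus 3 SD, about 149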); details: 3 h, at 10 µM, stronger effect = higher value
[5] = inhibitors of CD8+ T cell-vesicle binding, pilot screen, LFA-1/ICAM-1 modulator project, MLPCN validation set, flow cytometry (AID 2523;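 active means response below a set limit, under 55% cells CD8-positive and vesicle-bound, and CD8 cells' 90th-percentile brightness under 279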;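 on vesicle binding response: mean PE anti-B7-1 fluorescence of CD8+ cells relative to row control; 100% = QL9-loaded vesicles with DMSO vehicle in the same plate row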); details: 2C mouse CD8+ T cells, at 7 µM, stronger effect = lower value; double positive events: measured here: CD8+/vesicle+ event percentage
[6] = biological target: Integrin beta-1 (Homo sapiens) + Integrin alpha-4 (Homo sapiens) (UniProt P13612+P05556); assay: inhibition of HUTS-21 binding to VLA-4, pilot screen, VLA-4 allosteric modulator project, U937 cells, HUTS-21 mAb, flow cytometry, validation set (AID 2674;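 active means inhibition above 50%, about 3 SD of the validation set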;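 further: antibody binding induced by the VLA-4 ligand LDV present at three times its Kd; 0% = LDV ligand with antibody and no compound and 100% = antibody without LDV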); details: HUTS-21 LIBS mAb binding, at 6.7 µM, stronger effect = higher value, binding induced by LDV ligand
[7] = superoxide lowering in aged yeast cells, pilot screen, validation compound set (AID 2706;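 active means superoxide response below 65% of plate, a cut near 3 SD across the whole screen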;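 further: yeast exposed to compound for one week at 30 degrees C before staining; 100% = mean of all compound wells on the same plate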); details: S. cerevisiae aging, superoxide DHE fluorescence; at 10 µM, stronger effect = lower value
[8] = biological target: Beta-adrenergic receptor kinase 1 (Homo sapiens) (UniProt P25098); assay: GRK2 binders displacing RNA aptamer, biochemical, validation, human GRK2, bead flow cytometry (AID 488806;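 active means aptamer binding inhibition above 30%, about 3 SD of noise from non-fluorescent compounds; inactive means inhibition at or below 30%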); details: bead-bound GRK2, FAM-aptamer displacement, at 10 µM, stronger effect = higher value
[9] = biological target: Beta-2 adrenergic receptor (Homo sapiens) (UniProt P07550); assay: beta2AR agonists driving receptor internalization, pilot screen, cell-based, FAP fluorogen, flow cytometry, validation set (AID 504459;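 active means percent response above 42, roughly 3 SD of non-fluorescent test compounds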;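 further: agonist-driven loss of surface beta2AR via internalization measured by FAP dye flow cytometry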); details: Am2.2-beta2AR cells, FAP surface receptor flow cytometry; at 10 µM; stronger effect = higher value
[10] = biological target: AP-2 complex subunit beta (Homo sapiens) (UniProt P63010); assay: inhibitors of arrestin peptide binding to AP2, pilot screen, biochemical, validation set, GST-AP2 beads, flow cytometry (AID 504541;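 active means inhibition above 54%, about 3 SD of non-fluorescent compounds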;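 further: AP2 carries R879A mutation and is captured from E. coli lysate; bead-bound FITC arrestin peptide fluorescence measuring arrestin peptide binding to AP2; 0% = DMSO wells and 100% = excess unlabeled arrestin peptide control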); details: FITC arrestin peptide, at 10 µM, stronger effect = higher value, AP2 beta2 appendage fragment, R879A mutant
[11] = yeast V-ATPase proton transport modulators, S. cerevisiae, pHLuorin, HTS validation (AID 504600; in the data active means response above about 15%;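 further: plate controls were DMSO for no effect and reference compound for full effect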); details: S. cerevisiae pHLuorin cytosolic pH, at 10 µM, stronger effect = higher value
[12] = system: anti-desmoglein-3 scFv antibody binding to human DSG3; assay: inhibitors of anti-DSG3 scFv binding to DSG3, pilot screen, biochemical, validation compound set, bead-based, flow cytometry (AID 588368;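 active means binding below the plate cutoff, the plate median minus 3 SD, with a reading above zero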;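 further: signal is the median channel fluorescence of bead-bound GFP antibody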); details: Protein G beads, DSG3-Fc, scFv-GFP binding, at 10 µM, stronger effect = lower value
[13] = inhibitors of fungal efflux pumps CDR1, CDR2, MDR1, pilot screen, validation compound set, multiplex, phenotypic (AID 588506);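 further: Nile Red retained in cells so higher fluorescence means more efflux inhibition; 0 = negative control wells and 1 = enniatin B 25 µM full block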; details: S. cerevisiae pump-expressing triplex, Nile Red efflux flow cytometry; at 10 µM; stronger effect = higher value; the pumps come from Candida albicans
[14] = biological target: ATP-binding cassette sub-family B member 6 (Homo sapiens) (UniProt Q9NP58); assay: ABCB6 transporter inhibitors, pilot screen, K562-ABCB6 cells, flow cytometry, validation set (AID 588550;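 active means inhibition above the screen-wide mean plus 3 SD, about 51%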;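 further: 0% = DMSO wells and 100% = benzethonium chloride 70 µM positive control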); details: K562-ABCB6 porphyrin accumulation, 1 h, at 10 µM, stronger effect = higher value
[15] = promoters of myeloid differentiation in arrested cells, primary screen, cell-based, GFP/MAC1 double positive, flow cytometry, validation set (AID 588685;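 active means differentiation response of at least 50%, scaled between solvent and reference control, from cells with both markers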;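 further: compound exposure lasts four days before antibody staining and flow analysis; 0% = DMSO wells and 100% = 5 µM fulvestrant positive control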); details: ER-HoxA9 marrow cells, stronger effect = higher value, normalized: vehicle 0, fulvestrant 100
[16] = modulators of AGP1-GFP expression in yeast TOR pathway, primary screen, cell-based, multiplex flow cytometry, S. cerevisiae (AID 1887;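 active means GFP signal above the screen-wide mean plus 3 SD, that is over about 124.5% of the solvent control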;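 further: AGP1-GFP fusion strain of S. cerevisiae within a five-strain barcoded multiplex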); details: 3 h, at 10 µM, stronger effect = higher value

Beta-adrenergic receptor kinase 1 (Homo sapiens), sequence (P25098 whole entry, looked up): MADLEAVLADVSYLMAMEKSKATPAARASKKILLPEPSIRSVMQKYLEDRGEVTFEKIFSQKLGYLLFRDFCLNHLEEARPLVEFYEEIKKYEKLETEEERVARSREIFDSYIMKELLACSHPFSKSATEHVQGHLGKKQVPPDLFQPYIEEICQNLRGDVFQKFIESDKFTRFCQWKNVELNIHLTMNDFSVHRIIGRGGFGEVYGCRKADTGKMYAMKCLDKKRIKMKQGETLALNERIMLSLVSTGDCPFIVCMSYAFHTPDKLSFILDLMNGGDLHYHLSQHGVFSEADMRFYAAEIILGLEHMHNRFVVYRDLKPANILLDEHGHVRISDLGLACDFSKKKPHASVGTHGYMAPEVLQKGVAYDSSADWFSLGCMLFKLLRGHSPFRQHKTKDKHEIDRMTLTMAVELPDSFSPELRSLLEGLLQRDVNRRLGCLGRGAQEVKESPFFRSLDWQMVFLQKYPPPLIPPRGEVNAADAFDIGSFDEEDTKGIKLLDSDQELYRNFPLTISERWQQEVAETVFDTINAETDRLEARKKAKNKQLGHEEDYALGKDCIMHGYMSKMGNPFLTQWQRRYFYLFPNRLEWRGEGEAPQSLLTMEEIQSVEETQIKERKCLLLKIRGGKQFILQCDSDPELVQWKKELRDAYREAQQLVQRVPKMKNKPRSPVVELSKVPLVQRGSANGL
ATP-binding cassette sub-family B member 6 (Homo sapiens), sequence (Q9NP58 whole entry, looked up): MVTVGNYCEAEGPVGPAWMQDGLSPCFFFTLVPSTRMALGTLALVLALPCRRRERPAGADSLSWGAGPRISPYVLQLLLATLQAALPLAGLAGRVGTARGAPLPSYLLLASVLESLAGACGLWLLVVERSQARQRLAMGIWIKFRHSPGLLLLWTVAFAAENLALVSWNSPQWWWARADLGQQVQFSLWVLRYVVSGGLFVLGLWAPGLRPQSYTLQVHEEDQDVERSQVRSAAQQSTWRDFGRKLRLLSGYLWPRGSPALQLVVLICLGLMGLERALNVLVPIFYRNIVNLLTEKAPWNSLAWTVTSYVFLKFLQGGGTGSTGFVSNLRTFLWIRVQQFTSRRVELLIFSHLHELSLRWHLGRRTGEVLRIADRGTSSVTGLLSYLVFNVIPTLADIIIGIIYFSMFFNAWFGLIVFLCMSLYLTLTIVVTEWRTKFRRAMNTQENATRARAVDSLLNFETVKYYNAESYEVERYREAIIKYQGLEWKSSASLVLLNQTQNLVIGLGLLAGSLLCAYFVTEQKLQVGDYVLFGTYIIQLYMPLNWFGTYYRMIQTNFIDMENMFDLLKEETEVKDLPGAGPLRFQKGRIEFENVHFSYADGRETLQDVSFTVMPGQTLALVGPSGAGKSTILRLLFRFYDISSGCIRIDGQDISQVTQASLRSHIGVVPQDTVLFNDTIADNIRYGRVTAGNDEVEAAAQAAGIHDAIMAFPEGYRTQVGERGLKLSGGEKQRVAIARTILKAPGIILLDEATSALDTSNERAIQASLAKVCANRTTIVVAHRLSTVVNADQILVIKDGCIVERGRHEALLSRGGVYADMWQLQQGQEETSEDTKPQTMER
Integrin beta-1 (Homo sapiens) + Integrin alpha-4 (Homo sapiens), sequence (P05556 whole entry, looked up): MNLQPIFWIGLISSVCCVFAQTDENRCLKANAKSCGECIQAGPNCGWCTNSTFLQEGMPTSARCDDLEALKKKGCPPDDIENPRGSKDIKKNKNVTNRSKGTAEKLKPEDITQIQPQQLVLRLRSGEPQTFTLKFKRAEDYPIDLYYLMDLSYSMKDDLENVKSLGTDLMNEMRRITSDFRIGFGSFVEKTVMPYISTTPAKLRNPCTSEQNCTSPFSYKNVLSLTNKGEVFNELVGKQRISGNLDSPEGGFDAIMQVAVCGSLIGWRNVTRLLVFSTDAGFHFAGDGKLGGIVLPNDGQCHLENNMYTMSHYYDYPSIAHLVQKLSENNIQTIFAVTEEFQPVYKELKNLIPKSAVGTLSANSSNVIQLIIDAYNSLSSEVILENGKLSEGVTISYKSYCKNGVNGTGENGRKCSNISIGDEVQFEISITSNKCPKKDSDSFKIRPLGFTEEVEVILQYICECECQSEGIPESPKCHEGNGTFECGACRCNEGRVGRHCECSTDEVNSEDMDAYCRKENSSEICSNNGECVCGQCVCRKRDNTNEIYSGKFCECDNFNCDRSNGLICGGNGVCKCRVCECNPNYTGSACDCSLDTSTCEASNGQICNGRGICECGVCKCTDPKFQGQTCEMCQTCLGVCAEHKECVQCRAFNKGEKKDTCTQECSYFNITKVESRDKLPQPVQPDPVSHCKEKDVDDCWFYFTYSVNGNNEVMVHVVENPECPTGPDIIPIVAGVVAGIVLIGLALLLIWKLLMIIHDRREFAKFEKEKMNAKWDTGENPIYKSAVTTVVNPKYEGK
Integrin beta-1 (Homo sapiens) + Integrin alpha-4 (Homo sapiens), sequence (P13612 whole entry, looked up): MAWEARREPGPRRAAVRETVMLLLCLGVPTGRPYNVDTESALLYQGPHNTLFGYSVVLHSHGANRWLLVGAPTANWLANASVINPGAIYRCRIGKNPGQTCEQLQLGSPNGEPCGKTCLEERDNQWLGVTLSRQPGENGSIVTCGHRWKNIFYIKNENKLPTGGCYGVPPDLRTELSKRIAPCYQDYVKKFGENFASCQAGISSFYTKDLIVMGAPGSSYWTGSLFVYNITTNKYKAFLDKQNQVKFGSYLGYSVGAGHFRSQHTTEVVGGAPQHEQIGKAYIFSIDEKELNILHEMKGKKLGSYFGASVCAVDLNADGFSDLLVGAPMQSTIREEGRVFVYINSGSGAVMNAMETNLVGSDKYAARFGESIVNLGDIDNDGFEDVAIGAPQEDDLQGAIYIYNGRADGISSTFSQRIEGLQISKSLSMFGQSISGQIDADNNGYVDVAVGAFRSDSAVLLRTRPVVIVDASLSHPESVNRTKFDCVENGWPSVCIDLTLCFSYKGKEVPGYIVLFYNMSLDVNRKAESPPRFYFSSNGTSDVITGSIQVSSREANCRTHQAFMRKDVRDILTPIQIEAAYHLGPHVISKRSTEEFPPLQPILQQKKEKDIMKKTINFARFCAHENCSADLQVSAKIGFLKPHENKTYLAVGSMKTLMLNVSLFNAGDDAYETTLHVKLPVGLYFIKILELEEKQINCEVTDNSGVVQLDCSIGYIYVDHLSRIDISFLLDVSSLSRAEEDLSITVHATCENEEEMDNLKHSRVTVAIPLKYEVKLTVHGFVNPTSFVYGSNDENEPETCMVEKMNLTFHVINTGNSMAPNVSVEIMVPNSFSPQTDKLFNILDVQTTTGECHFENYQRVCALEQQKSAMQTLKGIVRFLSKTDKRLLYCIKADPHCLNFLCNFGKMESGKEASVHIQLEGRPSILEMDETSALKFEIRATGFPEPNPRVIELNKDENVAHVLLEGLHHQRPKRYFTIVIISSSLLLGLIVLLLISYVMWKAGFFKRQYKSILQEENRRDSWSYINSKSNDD
AP-2 complex subunit beta (Homo sapiens), sequence (P63010 whole entry, looked up, the tested form may be a part, one chain of several): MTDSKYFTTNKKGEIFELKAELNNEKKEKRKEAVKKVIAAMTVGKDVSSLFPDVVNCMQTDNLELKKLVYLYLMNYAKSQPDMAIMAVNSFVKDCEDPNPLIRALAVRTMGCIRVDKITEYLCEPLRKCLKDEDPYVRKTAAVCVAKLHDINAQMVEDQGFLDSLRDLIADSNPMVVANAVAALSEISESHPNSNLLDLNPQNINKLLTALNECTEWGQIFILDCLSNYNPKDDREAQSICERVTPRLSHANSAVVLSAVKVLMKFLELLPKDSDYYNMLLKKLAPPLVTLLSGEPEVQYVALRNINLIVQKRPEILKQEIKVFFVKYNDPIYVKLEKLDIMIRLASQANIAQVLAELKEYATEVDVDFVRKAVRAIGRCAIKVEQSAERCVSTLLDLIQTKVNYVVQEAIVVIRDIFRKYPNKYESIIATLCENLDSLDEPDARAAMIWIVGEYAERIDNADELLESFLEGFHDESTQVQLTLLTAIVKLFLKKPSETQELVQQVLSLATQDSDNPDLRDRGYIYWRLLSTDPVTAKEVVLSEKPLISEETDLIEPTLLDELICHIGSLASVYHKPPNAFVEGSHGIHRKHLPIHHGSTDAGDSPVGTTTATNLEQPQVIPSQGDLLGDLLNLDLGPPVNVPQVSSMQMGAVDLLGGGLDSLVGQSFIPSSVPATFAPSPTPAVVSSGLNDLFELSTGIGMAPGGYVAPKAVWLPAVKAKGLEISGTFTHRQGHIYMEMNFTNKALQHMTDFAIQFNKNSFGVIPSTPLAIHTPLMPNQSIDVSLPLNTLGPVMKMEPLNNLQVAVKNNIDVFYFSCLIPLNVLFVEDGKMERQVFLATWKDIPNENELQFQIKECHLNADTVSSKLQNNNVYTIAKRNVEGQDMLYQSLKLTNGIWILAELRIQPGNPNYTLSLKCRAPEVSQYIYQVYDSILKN
Beta-2 adrenergic receptor (Homo sapiens), sequence (P07550 whole entry, looked up): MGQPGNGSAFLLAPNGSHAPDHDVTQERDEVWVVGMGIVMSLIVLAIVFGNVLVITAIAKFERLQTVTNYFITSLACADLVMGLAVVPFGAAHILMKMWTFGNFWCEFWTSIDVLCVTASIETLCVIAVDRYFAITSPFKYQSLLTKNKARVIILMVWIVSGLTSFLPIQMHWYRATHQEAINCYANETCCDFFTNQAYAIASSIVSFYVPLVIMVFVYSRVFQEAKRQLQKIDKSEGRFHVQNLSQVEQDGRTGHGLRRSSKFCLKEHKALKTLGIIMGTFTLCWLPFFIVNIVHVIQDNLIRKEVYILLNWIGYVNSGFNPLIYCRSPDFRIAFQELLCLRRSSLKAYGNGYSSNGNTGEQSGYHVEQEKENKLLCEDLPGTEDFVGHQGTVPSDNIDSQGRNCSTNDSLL

Row | SMILES | percent of DMSO control GFP [1] | GFP response vs DMSO [2] | percent response of DMSO control [3] | GFP response vs DMSO [4] | double positive events [5] [%] | vesicle binding response [5] | inhibition [6] | superoxide response (% of plate) [7] | aptamer binding inhibition [8] | response [9] | inhibition [10] | response [11] | binding (% of control) [12] | efflux inhibition (fraction of control) [13] | inhibition [14] | differentiation response [15] | GFP response, % of DMSO [16]
1 | CCOC(=O)c1c(C)oc2cc(Br)c(OC(C)C(=O)OCC)cc12 (stereo not given) | 95% (inactive) | 119% (inactive) | 102% (inactive) | 84.7% (inactive) | 60.7 | 238% (inactive) | 2.58% (inactive) | 93% (inactive) | 7% (inactive) | 4% (inactive) | 1.62% (inactive) | -3.94% (inactive) | 101% (inactive) | -0.31 (inactive) | 12% (inactive) | -1.64% (inactive) | 
2 | CCCCC/C=C\C[C@H](O)/C=C/c1cccc(C[C@H](O)CCCCO)n1 | 97.9% (inactive) | 111% (inactive) | 111% (inactive) | 75.9% (inactive) | 52.3 | 41.1% (active) | -3.24% (inactive) | 116% (inactive) | 1% (inactive) | -7.36% (inactive) | -4.61% (inactive) | 1.37% (inactive) | 103% (inactive) | 0.16 (inactive) | 10% (inactive) | -2.46% (inactive) | 
3 | Cc1ccccc1NC(=O)C1c2ccccc2Oc2ccccc21 | 96.1% (inactive) | 120% (inactive) | 110% (inactive) | 77.6% (inactive) | 65.5 | 217% (inactive) | 4.52% (inactive) | 86.5% (inactive) | 2% (inactive) | -5.21% (inactive) | -0.97% (inactive) | -0.9% (inactive) | 105% (inactive) | 0.16 (inactive) | 12% (inactive) | -4.09% (inactive) | 
4 | CCCCOc1ccc(OCCCN2CCOCC2)cc1 | 86.5% (inactive) | 136% (inactive) | 104% (inactive) | 86.9% (inactive) | 56 |  | 11.3% (inactive) | 112% (inactive) | 3% (inactive) | -8.98% (inactive) | -2.38% (inactive) | 1.62% (inactive) | 106% (inactive) | -0.06 (inactive) | 11% (inactive) | 4.91% (inactive) | 95.9% (inactive)
5 | CCN1CCN(C(=O)N[C@@H](C(=O)N[C@@H]2C(=O)N3[C@@H]2SC(C)(C)[C@@H]3C(=O)O)c2ccccc2)C(=O)C1=O | 94.4% (inactive) | 122% (inactive) | 103% (inactive) | 74.3% (inactive) | 69.1 | 138% (inactive) | -5.18% (inactive) | 109% (inactive) | 2% (inactive) | -5.92% (inactive) | 3.29% (inactive) | 1.38% (inactive) | 103% (inactive) | 0.16 (inactive) | 7% (inactive) | 3.28% (inactive) | 
